Read-out in assay [1]: Interleukin-6 (IL6), IL6 (gene 3569)
Nature of the assay: BSK_CASM3C_IL6: BioMAP Diversity Plus: CASM3C Assay for Interleukin-6 (IL6) Biomarker Activity for (AID 2283040). The settings on record: primary human coronary artery smooth muscle cells; actives raise or lower the signal.

Read-out in assay [2]: Tissue plasminogen activator (tPA), PLAT (gene 5327)
Kind of assay: BSK_BE3C_tPA: BioMAP Diversity Plus: BE3C Assay for Tissue plasminogen activator (tPA) Biomarker Activity (AID 2283041).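 For outcome: tPA level quantified by ELISA one day after compound addition.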 To be noted: primary human bronchial epithelial cells; actives raise or lower the signal. Summed up:
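Primary human bronchial epithelial cells in the BE3C system, exposed to compound for 24 h. tPA was quantified by ELISA; DMSO served as baseline, with gain or loss of signal fitted. Cytotoxicity checked in parallel cultures by SRB total-protein staining.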

Read-out in assay [3]: Interleukin-8 (IL8), CXCL8 (gene 3576)
Kind of assay: BSK_CASM3C_IL8: BioMAP Diversity Plus: CASM3C Assay for Interleukin-8 (IL8) Biomarker Activity (AID 2283042).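 Note: IL-8 protein level quantified by ELISA.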 To be noted: primary human coronary artery smooth muscle cells; actives raise or lower the signal.

Read-out in assay [4]: Human Leukocyte Antigen - DR isotype (HLADR), HLA-DRA (gene 3122)
Nature of the assay: BSK_CASM3C_HLADR: BioMAP Diversity Plus: CASM3C Assay for Human Leukocyte Antigen - DR isotype (HLADR) Biomarker Activity (AID 2283043).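 Note: cell-surface HLA-DR protein level quantified by ELISA.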 The settings on record: primary human coronary artery smooth muscle cells; actives raise or lower the signal.

Read-out in assay [5]: Macrophage colony-stimulating factor (MCSF), CSF1 (gene 1435)
Kind of assay: BSK_CASM3C_MCSF: BioMAP Diversity Plus: CASM3C Assay for Macrophage colony-stimulating factor (MCSF) Biomarker Activity (AID 2283044).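 Note: M-CSF protein amount quantified by ELISA after 24 h exposure.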 The settings on record: primary human coronary artery smooth muscle cells; actives raise or lower the signal.

Read-out in assay [6]: Low-density lipoprotein receptor (LDLR), LDLR (gene 3949)
Kind of assay: BSK_CASM3C_LDLR: BioMAP Diversity Plus: CASM3C Assay for Low-density lipoprotein receptor (LDLR) Biomarker Activity (AID 2283045).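 Note: LDLR protein level on the cell surface quantified by ELISA.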 The settings on record: primary human coronary artery smooth muscle cells; actives raise or lower the signal.

Read-out in assay [7]: Monocyte Chemoattractant Protein-1 (MCP1), CCL2 (gene 6347)
Kind of assay: BSK_CASM3C_MCP1: BioMAP Diversity Plus: CASM3C Assay for Monocyte Chemoattractant Protein-1 (MCP1) Biomarker Activity (AID 2283046).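 Note: MCP-1 level quantified by ELISA 24 h after dosing.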 To be noted: primary human coronary artery smooth muscle cells; actives raise or lower the signal.

The nature of assay [8]: BSK_CASM3C_Proliferation: Cell Proliferation Assessment in the BioMAP Diversity Plus: CASM3C Assay (AID 2283047).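 Note: sulforhodamine B total protein stain as relative cell number at 560 nm; sub-confluent cells exposed 48 h before staining; fitted both ways against DMSO so gain or loss of cell number.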 The settings on record: primary human coronary artery smooth muscle cells.
Read-out in assay [9]: Monokine induced gamma interferon (MIG), CXCL9 (gene 4283)
Nature of the assay: BSK_CASM3C_MIG: BioMAP Diversity Plus: CASM3C Assay for Monokine induced gamma interferon (MIG) Biomarker Activity (AID 2283048).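 Note: MIG protein level measured by ELISA.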 To be noted: primary human coronary artery smooth muscle cells; actives raise or lower the signal.

Read-out in assay [10]: serum amyloid A (SAA), SAA1 (gene 6288)
Nature of the assay: BSK_CASM3C_SAA: BioMAP Diversity Plus: CASM3C Assay for serum amyloid A (SAA) Biomarker Activity (AID 2283049).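 Note: SAA protein level quantified by ELISA.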 The settings on record: primary human coronary artery smooth muscle cells; actives raise or lower the signal.

Assay [11] is described as follows: BSK_CASM3C_SRB: Viability Assessment in the BioMAP Diversity Plus: CASM3C Assay (AID 2283050). The settings on record: primary human coronary artery smooth muscle cells.
Read-out in assay [12]: Thrombomodulin, THBD (gene 7056)
Kind of assay: BSK_CASM3C_Thrombomodulin: BioMAP Diversity Plus: CASM3C Assay for Thrombomodulin Biomarker Activity (AID 2283051).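 Note: thrombomodulin protein level measured by ELISA 24 h after dosing.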 To be noted: primary human coronary artery smooth muscle cells; actives raise or lower the signal.

Read-out in assay [13]: Tissue Factor, F3 (gene 2152)
Kind of assay: BSK_CASM3C_TissueFactor: BioMAP Diversity Plus: CASM3C Assay for Tissue Factor Biomarker Activity (AID 2283052).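 Note: cell surface tissue factor protein level read by ELISA.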 The settings on record: primary human coronary artery smooth muscle cells; actives raise or lower the signal.

Read-out in assay [14]: Interferon-gamma inducible Protein 10 (IP10), CXCL10 (gene 3627)
Nature of the assay: BSK_hDFCGF_IP10: BioMAP Diversity Plus: hDFCGF Assay for Interferon-gamma inducible Protein 10 (IP10) Biomarker Activity (AID 2283053). To be noted: primary human foreskin fibroblasts; actives raise or lower the signal. Summed up:
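Primary human foreskin fibroblasts exposed to chemicals for 24 h. IP-10 measured by ELISA; changes fitted bidirectionally against DMSO baseline.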

Read-out in assay [15]: Urokinase-type plasminogen activator receptor (uPAR), PLAUR (gene 5329)
Kind of assay: BSK_CASM3C_uPAR: BioMAP Diversity Plus: CASM3C Assay for Urokinase-type plasminogen activator receptor (uPAR) Biomarker Activity (AID 2283054).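 Note: cell-surface uPAR protein level quantified by ELISA.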 To be noted: primary human coronary artery smooth muscle cells; actives raise or lower the signal.

Read-out in assay [16]: Vascular cell adhesion molecule 1 (VCAM1), VCAM1 (gene 7412)
Nature of the assay: BSK_CASM3C_VCAM1: BioMAP Diversity Plus: CASM3C Assay for Vascular cell adhesion molecule 1 (VCAM1) Biomarker Activity (AID 2283055).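 Note: VCAM-1 protein level quantified by ELISA on the cells.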 The settings on record: primary human coronary artery smooth muscle cells; actives raise or lower the signal.

Read-out in assay [17]: Collagen III, COL3A1 (gene 1281)
Nature of the assay: BSK_hDFCGF_CollagenIII: BioMAP Diversity Plus: hDFCGF Assay for Collagen III Biomarker Activity (AID 2283056). The settings on record: primary human foreskin fibroblasts; actives raise or lower the signal. Summed up: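 Human foreskin primary fibroblasts were exposed to test chemicals for 24 h, after which collagen III was quantified by ELISA. Activity was fitted bidirectionally against DMSO as negative control and baseline.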

Read-out in assay [18]: Epidermal growth factor receptor (EGFR), EGFR (gene 1956)
Kind of assay: BSK_hDFCGF_EGFR: BioMAP Diversity Plus: hDFCGF Assay for Epidermal growth factor receptor (EGFR) Biomarker Activity (AID 2283057). The settings on record: primary human foreskin fibroblasts; actives raise or lower the signal. The gist of the method: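 Primary human foreskin fibroblasts (hDFCGF system), sampled 24 h after dosing; EGFR quantified by ELISA. Bidirectional fit relative to DMSO baseline; SRB total-protein staining in parallel cultures for cytotoxicity.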

Read-out in assay [19]: Interleukin-8 (IL8), CXCL8 (gene 3576)
Nature of the assay: BSK_hDFCGF_IL8: BioMAP Diversity Plus: hDFCGF Assay for Interleukin-8 (IL8) Biomarker Activity (AID 2283058). The settings on record: primary human foreskin fibroblasts; actives raise or lower the signal. Summed up:
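hDFCGF human dermal fibroblasts; 24 h chemical exposure; IL-8 by ELISA; bidirectional curve fit vs DMSO baseline; gain or loss of signal scored.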

Drawing on PubChem BioAssay (EPA / NIEHS), this text covers outcome and AC50 for five compounds.

Several values for one entry are separate records, joined by “and”; a condition that tells them apart may be missing. Equal values may be shown once. A structure can be active in one record and inactive in another. Activity calls are given as the source filed them. Rule for the calls: active = hit-call score of the fitted dose curve at least 0.9, where 1 is the maximum; inactive = score below 0.9.

By AC50 is commonly meant the concentration giving half of the maximal activity seen.

For the compound `O=P(O)(O)CCC(F)(F)C(F)(F)C(F)(F)C(F)(F)C(F)(F)C(F)(F)F`, the outcome in [1], in [2], in [3], in [4], in assay [5] and in [6] was inactive. The result in assay [7], in assay [8], in [9], in assay [10], in [11] and in [12] was inactive. Also, the outcome in [13], in assay [14], in assay [15], in assay [16], in [17] and in [18] was inactive. Besides, the outcome in assay [19] was inactive.

In the case of `C[C@]12CC[C@@H]3c4ccc(O)cc4CC[C@H]3[C@@H]1C[C@@H](O)[C@@H]2O`, the result in assay [1], in [2], in assay [3], in assay [4], in assay [6] and in assay [7] was inactive. Further, the outcome in assay [8], in assay [9], in assay [10], in assay [11], in assay [12] and in assay [13] was inactive. The result in [14], in assay [15], in assay [16], in assay [17], in [18] and in assay [19] was inactive. In addition, in assay [5], the AC50 is 8.12 µM (active).

On to `CC[N+](CC)(CC)Cc1ccccc1`, for which the AC50 in assay [1] is 0.0875 µM (active). In addition, the result in [2], in assay [3], in assay [4], in [5], in assay [6] and in assay [7] was inactive. For the same compound, the result in assay [8], in [9], in assay [10], in assay [11], in [12] and in assay [13] was inactive. The result in [14], in [15], in [16], in assay [17], in assay [18] and in assay [19] was inactive.

Take `O=S(=O)(O)C(F)(F)C(F)(F)C(F)(F)C(F)(F)C(F)(F)C(F)(F)C(F)(F)C(F)(F)C(F)(F)C(F)(F)F`: the result in [1], in [2], in assay [3], in assay [4], in assay [5] and in [6] was inactive. In addition, the outcome in [7], in [8], in assay [9], in assay [11], in assay [12] and in assay [13] was inactive. The outcome in assay [14], in assay [15], in assay [17], in assay [18] and in assay [19] was inactive. Further, the AC50 in [5] was 13.3 µM (active); in [9], 8.66 µM (active); in assay [10], 13.3 µM (active) and 20.4 µM (active); in assay [12], 13.3 µM (active); in assay [16], 3.55 µM (active) and 2.65 µM (active).

Consider `O=C(O)C(F)(F)OC(F)(F)C(F)(F)OC(F)(F)C(F)(F)OC(F)(F)C(F)(F)C(F)(F)C(F)(F)F`, for which the result in assay [1], in assay [3], in assay [4], in [5], in assay [7] and in assay [9] was inactive. Also, the result in assay [10], in [12], in [13], in [15] and in assay [18] was inactive. Further, the AC50 in assay [2] was 4.98 µM (active) and 4.8 µM (active); in assay [5] it was 48.1 µM (active); in assay [6], 46.1 µM (active) and 55.2 µM (active); in [8] it was 51.1 µM (active) and 56.6 µM (active); in assay [10], 43.5 µM (active); in assay [11] it was 55.1 µM (active) and 45.3 µM (active). The concentration at half-maximal activity (AC50) in assay [14] was 10.1 µM (active) and 9.36 µM (active); in assay [16] it was 24.8 µM (active) and 30 µM (active); in assay [17], 10.9 µM (active) and 9.27 µM (active); in [19] it was 21.9 µM (active) and 21.2 µM (active).
